# Compound activity (PubChem)
# PLAP act: PLAP enzyme activators, biochemical, luminescence, HTS | purified PLAP enzyme, luminescent substrate read-out; stronger effect = higher value | Alkaline phosphatase, placental type (Homo sapiens), P05187 | 96,000 tested, 1.2% active | activation fold at 20 µM; in the data active means activation fold above about 2
# Target sequence (P05187 whole entry, looked up): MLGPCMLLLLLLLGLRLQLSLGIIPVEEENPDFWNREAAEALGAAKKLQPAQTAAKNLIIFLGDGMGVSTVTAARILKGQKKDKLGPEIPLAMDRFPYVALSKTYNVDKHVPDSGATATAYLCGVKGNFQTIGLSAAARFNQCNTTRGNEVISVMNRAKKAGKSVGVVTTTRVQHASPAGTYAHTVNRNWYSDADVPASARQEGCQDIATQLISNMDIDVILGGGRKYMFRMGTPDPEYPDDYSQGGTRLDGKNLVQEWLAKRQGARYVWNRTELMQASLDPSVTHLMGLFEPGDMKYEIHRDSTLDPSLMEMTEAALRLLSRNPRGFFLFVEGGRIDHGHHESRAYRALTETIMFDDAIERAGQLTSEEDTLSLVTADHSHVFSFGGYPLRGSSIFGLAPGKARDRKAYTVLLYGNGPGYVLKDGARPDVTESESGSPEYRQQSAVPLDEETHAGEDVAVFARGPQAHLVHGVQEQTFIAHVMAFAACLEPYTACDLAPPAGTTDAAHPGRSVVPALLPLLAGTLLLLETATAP
# CYP2C19 inhib: blockers of cytochrome P450 2C19 activity – biochemical, luminescence, ADME assay, primary screen. 96,000 tested, 21% active. CYP2C19 Supersomes, luciferin-H EGE luminescence, 30 min. inhibition, % at 5 µM. P33261. AID 778, 2007;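 active means CYP2C19 inhibition above a set limit at 5 µM in the primary screen, cut at about 50% in these data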;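 further: plate controls were negative control wells for no effect and 2.5 mM tranylcypromine positive control for full effect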
# CYP2C9 act: human CYP2C9 activators, primary screen, biochemical, luminescence | Cytochrome P450 2C9 (Homo sapiens), P11712 | recombinant CYP2C9, luciferin-H conversion; stronger effect = higher value; factor 1 = untreated enzyme, 0 = blocked | activation factor at 5 µM | 96,000 tested, 1.4% active;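 active means activation factor of 2 or more for CYP2C9 at a 5 µM dose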;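 further: 0 = sulfaphenazole-blocked wells and 1 = vehicle-only wells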
# CYP2C9 inhib: blockers of cytochrome P450 2C9 activity – biochemical, luminescence, ADME assay, primary screen. inhibition, % at 5 µM. 96,000 tested, 20% active. P11712. CYP2C9 Supersomes, luciferin-H conversion. AID 777, 2007;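 active means blocking of liver enzyme CYP2C9 beyond about 50% at 5 µM, limit read from the data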
# CYP2C19 act: human CYP2C19 activators, primary screen, biochemical, luminescence | AID 1025, 2008 | 96,000 tested, under 10 active | Cytochrome P450 2C19 (Homo sapiens), P33261 | recombinant CYP2C19, luciferin-H EGE luminescence; stronger effect = higher value; 0 = fully inhibited enzyme, 1 = untreated enzyme | activation factor at 5 µM;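 active means activation factor of at least 2 at 5 µM in the primary screen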;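 further: 0 = wells with 2.5 mM tranylcypromine and 1 = vehicle-only wells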
# * hit, by the source's call. Only some compounds are listed: those with a hit (about 31% of all), similar ones and a draw of the others.
SMILES,PLAP act,CYP2C19 inhib,CYP2C9 act,CYP2C9 inhib,CYP2C19 act
COc1ccc(C2C(C(=O)N3CCCCC3)CC(=O)N2c2ccc(OC)cc2)cc1 (stereo not given),1.4,1,1.4,-44,1
COc1cc(NC(=O)Cc2cccs2)cc(OC)c1,0.9,81*,0.6,40,0.2
COCCn1c(SCC(=O)c2ccc(Cl)cc2)nnc1C(C)C,1,74*,0.9,11,0.3
COc1ccc(OC)c(NC(=O)C2CCN(S(=O)(=O)c3cccs3)CC2)c1,1,-10,1.1,-7,1.1
Cn1c(Cn2cnc3ccccc32)nc2ccccc21,0.8,17,1,1,0.8
CCOC(=O)C1CCN(c2nc3ccccc3nc2C(C#N)C(=O)OCCOC)CC1 (stereo not given),1,66*,0.5,50,0.3
CN(C)S(=O)(=O)c1ccc(C(=O)Oc2ccccc2)cc1,0.8,22,1,-4,0.8
COc1ccc(CC(=O)N2CCN=C2SC)cc1,0.9,41,1,4,0.6
CCOc1cccc(C2C(C(=O)c3ccc(C)o3)=C(O)C(=O)N2c2nccs2)c1 (stereo not given),1,33,0.7,29,0.7
Cc1cccc(N(C2C=CS(=O)(=O)C2)S(=O)(=O)c2ccccc2)c1 (stereo not given),0.8,26,0.9,8,0.7
COCCN(C(=O)Cc1cccs1)c1nnc(-c2ccncc2)s1,1,98*,0.3,73*,0
Brc1ccccc1CN1CCC(N2CCCCC2)CC1,1.3,5,1.1,-6,0.9
COC(=O)C(C#N)c1nc2ccccc2nc1N1CCCC1 (stereo not given),1.1,30,0.6,40,0.7
COc1cc(C2C(C#N)=C(C)NC3=C2C(=O)CC(C)(C)C3)ccc1OCCO (stereo not given),1.3,14,0.5,47,0.9
O=C(c1ccc(CS(=O)(=O)c2ccccc2)o1)N1CCN(c2ncccn2)CC1,1,54*,0.4,64*,0.5
O=c1c(C=Nc2ccc(Oc3ccccc3)cc2)c[nH]n1-c1cccc(Cl)n1,1,11,0.8,19,0.9
Cc1ccc2c(N)c(C)ccc2c1,0.8,67*,0.9,11,0.3
C=CCNC(=O)CCCc1ccccc1,0.9,67*,1,4,0.3
COc1ccc(Br)cc1CNC(=O)C1CCN(S(=O)(=O)N2CCCC2)CC1,1.2,22,2.6*,-164,0.8
CCOCCCNC(=O)c1ccc(N(C)S(=O)(=O)c2ccc(OC)cc2)cc1,1.5,19,0.2,78*,0.8
COc1ccc2[nH]cc(CCN3C(=O)CCC3=O)c2c1,0.9,45,0.6,40,0.6
O=S(=O)(N/N=C/c1ccc(Cl)cc1)c1ccc(Cc2ncc(C(F)(F)F)cc2Cl)s1,1.6,-4,0.1,92*,1
CCCCCCn1c(CN2CCCCC2CC)nc2c1c(=O)n(C)c(=O)n2C (stereo not given),1.5,6,0.8,18,0.9
O=C(CSc1nnnn1C1CCCC1)Nc1ccc(F)cc1,0.8,31,0.9,10,0.7
C=CCN(C(=O)CNC(=O)c1ccco1)C(C(=O)NC1CCCCC1)c1ccccc1F (stereo not given),1.1,35,0.7,30,0.7
SMILES,PLAP act,CYP2C19 inhib,CYP2C9 act,CYP2C9 inhib,CYP2C19 act
COc1cc2nc(SCc3ccc(F)cc3)n(Cc3cccs3)c(=N)c2cc1OC,1.1,2,0.4,55*,1
Cc1cccc(C)c1NC(=O)CSc1nnc([C@H](C)NC(=O)OC(C)(C)C)o1,1.1,18,0.7,27,0.8
CCn1c(SCC(N)=O)nnc1-c1ccco1,0.9,-21,1.3,-34,1.2
O=C(C1CCCN1C(=O)c1cccs1)N1CCc2ccccc21 (stereo not given),1.2,54*,0.8,18,0.5
COc1cc2ccccc2c2c1CCCC2=O,0.9,59*,1.4,-38,0.4
CCN(CC)C(=O)c1n[nH]c(=O)c2ccccc12,1,-26,1.2,-23,1.3
CCC(C)[C@@H](C(=O)Nc1ccc(OC)c(OC)c1)N1Cc2ccccc2C1=O (stereo not given in full),1.5,44,0.8,22,0.6
CCOC(=O)c1sc(Nc2cccc(C)c2C)nc1C,0.8,11,0.3,70*,0.9
CCOC(=O)C(C)Oc1cccc2c(=O)n(CC(=O)Nc3ccc(OCC)cc3)ccc12 (stereo not given),0.9,8,0.8,21,0.9
COc1cc(-c2ncc3ccccn23)cc(OC)c1OC,0.9,14,0.8,18,0.9
O=C(c1ccc(F)cc1)N1C2CCC1CC(O)(c1ccccc1F)C2 (stereo not given),1.1,53*,0.7,26,0.5
O=S1(=O)C=CC(Nc2ccccc2)C1 (stereo not given),1,-4,1,-2,1
Cc1c(O)c(CN2CCCCC2)cc2c3c(c(=O)oc12)CCC3,1,42,0.3,70*,0.6
COc1cc(NC(=O)CN(c2ccc(C)cc2)S(=O)(=O)c2c(C)nn(C)c2C)cc(OC)c1,1.5,66*,0.5,54*,0.3
CC(=O)c1ccc(N2CCN(c3ccc(S(=O)(=O)N4CCN(C)CC4)cn3)CC2)cc1,1,-10,1,4,1.1
Cc1ccc(SCc2nc(-c3ccccc3)no2)cc1,0.8,86*,0.5,51*,0.1
COc1cc(-c2nnn(CC(=O)NC3CCS(=O)(=O)C3)n2)ccc1OCc1ccccc1 (stereo not given),1.4,52*,0.3,69*,0.5
CCOC(=O)C(C)c1nn(C)c(=O)c2ccccc12 (stereo not given),1,67*,0.8,15,0.3
CN(C)c1oc(-c2ccccc2Cl)nc1S(=O)(=O)c1ccccc1,0.9,79*,1.4,-44,0.2
N#CC1=C2SCN(Cc3ccccc3)CN2C(=O)CC1c1ccccc1F (stereo not given),1.3,42,0.4,65*,0.6
CC(=O)c1c(C(C)=O)c(C)n(NC(=O)c2cccnc2)c1C,1.1,-3,0.9,7,1
N=c1sccn1CC(=O)Nc1ccccc1-c1ccccc1,1.1,-14,1.2,-22,1.1
O=C(CSCc1ccc(Cl)cc1)Nc1cccc(C(=O)Nc2ccccc2C(=O)O)c1,1.3,34,0,98*,0.7
Cc1ccc(S(=O)(=O)N2CCN(C(=O)CSc3nnnn3C)C2)cc1,0.9,-4,1.1,-8,1
